PubChem BioAssay (Tox21)
Results filed as inconclusive are left out. Active and inactive are the calls of the source. Calls follow the shape of the dose curve; as a rule, active = well fitted curve in the direction sought with a large enough effect in the repeat runs; inconclusive = weak or mixed curves; inactive = no such curve, though single readings can be large; an effect the other way counts as inactive or inconclusive.

Key:
[1] = qHTS RealTime-Glo MT Cell Viability Assay in HepG2 cells - 8 hour (AID 1224873); also: nearly all actives have a fitted effect of over 55% in size
Outline: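 HepG2 cells mixed with RealTime-Glo MT reagents (NanoLuc plus cell-permeant prosubstrate) were seeded at 600 cells/well, incubated 5 h at 37 C/5% CO2, then pinned with compounds in DMSO; nonlytic luminescence tracked viability during 40 h treatment.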

[2] = A CellTox Green Cytotoxicity Assay to monitor cytotoxicity in HEK293 cells - 24 hour (AID 1224875); also: series mostly up to about 77 µM; nearly all actives have a fitted effect of over 45% in size
Outline: (§1)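 Nonlytic real-time cytotoxicity: HEK293 + CellTox Green reagent plated, 5 h preincubation, pintool compound addition (23 nL in DMSO), 37 C for 40 h, fluorescence measured at successive time points.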

[3] = A CellTox Green Cytotoxicity Assay to monitor cytotoxicity in HepG2 cells - 16 hour (AID 1224876); also: nearly all actives have a fitted effect of over 45% in size
Outline: (§2)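 Read-out is fluorescence of a cyanine dye excluded from live cells that stains DNA of dead HepG2 cells, with signal proportional to cytotoxicity. Plates were read at 0, 8, 16, 24, 32 and 40 h after compound addition.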

[4] = qHTS RealTime-Glo MT Cell Viability Assay in HepG2 cells - 32 hour (AID 1224877); also: nearly all actives have a fitted effect of over 55% in size
Outline: (§3)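 HepG2 cells (600/well) were dispensed with RealTime-Glo reagents, incubated 5 h at 37 °C, then treated with compounds in DMSO for up to 40 h. Nonlytic NanoLuc luminescence reflecting viable cells was read at each stated time point.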

[5] = A CellTox Green Cytotoxicity Assay to monitor cytotoxicity in HepG2 cells - 24 hour (AID 1224878); also: nearly all actives have a fitted effect of over 45% in size
Outline: as §2

[6] = A CellTox Green Cytotoxicity Assay to monitor cytotoxicity in HepG2 cells - 40 hour (AID 1224879); also: nearly all actives have a fitted effect of over 40% in size
Outline: as §2

[7] = qHTS RealTime-Glo MT Cell Viability Assay in HEK293 cells - 0 hour (AID 1224880); also: top concentration of the series differs between compounds; nearly all actives have a fitted effect of over 45% in size
Outline: (§4)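 Cells were seeded together with NanoLuc luciferase and a prosubstrate that viable cells reduce to a luciferase substrate. After a 5 h incubation at 37 C/5% CO2, compounds were added and luminescence was measured repeatedly during 40 h of treatment.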

[8] = A CellTox Green Cytotoxicity Assay to monitor cytotoxicity in HEK293 cells - 32 hour (AID 1224881); also: nearly all actives have a fitted effect of over 40% in size
Outline: as §1

[9] = A CellTox Green Cytotoxicity Assay to monitor cytotoxicity in HepG2 cells - 0 hour (AID 1224882); also: nearly all actives have a fitted effect of over 35% in size; also: potency is read from the fitted curve at half-maximal effect
Outline: as §2

[10] = A CellTox Green Cytotoxicity Assay to monitor cytotoxicity in HepG2 cells - 32 hour (AID 1224883); also: nearly all actives have a fitted effect of over 50% in size
Outline: as §2

[11] = A CellTox Green Cytotoxicity Assay to monitor cytotoxicity in HEK293 cells - 8 hour (AID 1224884); also: nearly all actives have a fitted effect of over 35% in size
Outline: as §1

[12] = qHTS RealTime-Glo MT Cell Viability Assay in HepG2 cells - 16 hour (AID 1224885); also: nearly all actives have a fitted effect of over 50% in size
Outline: as §3

[13] = qHTS RealTime-Glo MT Cell Viability Assay in HEK293 cells - 24 hour (AID 1224886); also: top concentration of the series differs between compounds; nearly all actives have a fitted effect of over 50% in size
Outline: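 HEK293 cells seeded with NanoLuc/prosubstrate reagent, rested 5 h at 37 C, then dosed and kept at 37 C up to 40 h. Nonlytic real-time luminescence from viable cells read at 0, 8, 16, 24, 32 and 40 h.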

[14] = qHTS RealTime-Glo MT Cell Viability Assay in HEK293 cells - 8 hour (AID 1224887); also: top concentration of the series differs between compounds; nearly all actives have a fitted effect of over 50% in size
Outline: as §4

[15] = A CellTox Green Cytotoxicity Assay to monitor cytotoxicity in HEK293 cells - 16 hour (AID 1224888); also: nearly all actives have a fitted effect of over 35% in size
Outline: as §1

[16] = qHTS RealTime-Glo MT Cell Viability Assay in HepG2 cells - 0 hour (AID 1224889); also: nearly all actives have a fitted effect of over 50% in size
Outline: as §3

[17] = A CellTox Green Cytotoxicity Assay to monitor cytotoxicity in HepG2 cells - 8 hour (AID 1224890); also: nearly all actives have a fitted effect of over 45% in size
Outline: as §2

[18] = qHTS assay to identify small molecule antagonists of the estrogen receptor alpha (ER-alpha) signaling pathway using the BG1 cell line in the presence of 0.1 nM 17-beta-estradiol - cell viability counter screen (AID 1259241); also: nearly all actives have a fitted effect of over 40% in size
Outline: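 Cytotoxicity counter-screen: live-cell protease activity measured by fluorescence (30 min reagent step) in the same wells. Cells were VM7Luc4E2 with endogenous ER-alpha and ERE-driven luciferase, treated 22 hr at 37C alongside 0.1 nM 17beta-estradiol final.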

[19] = qHTS assay to identify small molecule antagonists of the androgen receptor (AR) signaling pathway using the MDA cell line in the presence of 0.5 nM R1881 - cell viability counter screen (AID 1259242); also: nearly all actives have a fitted effect of over 45% in size
Outline: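 Counter screen for cytotoxicity run in the same wells as the AR antagonist reporter screen: MDA-kb2 cells were treated 16 hr with test compounds and 0.5 nM R1881, then live-cell protease activity was measured by fluorescence.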

[20] = qHTS RealTime-Glo MT Cell Viability Assay in HEK293 cells - 40 hour (AID 1224874); conditions: RealTime-Glo luminescence; max response: stronger effect = lower value; also: nearly all actives have a fitted effect of over 50% in size; also: potency is read from the fitted curve at half-maximal effect
Outline: as §4
% is scaled to controls: 0 for no effect and ±100 for the full control effect.

NCCCC[C@H](N[C@@H](CCc1ccccc1)C(=O)O)C(=O)N1CCC[C@H]1C(=O)O
inactive: outcome [1] | outcome [2] | outcome [3] | Potency [4] | outcome [5] | Potency [6] | Potency [7] | outcome [8] | Potency [9] | Potency [10] | outcome [11] | outcome [12] | Potency [13] | Potency [14] | outcome [15] | Potency [16] | outcome [17] | outcome [18] | outcome [19]

CC(=O)c1ccc2ccccc2c1
inactive: outcome [1] | max response [20] 8.54% | outcome [2] | Potency [4] | Potency [7] | outcome [8] | Potency [9] | outcome [11] | outcome [12] | Potency [13] | Potency [14] | Potency [16] | outcome [18] | outcome [19]

Cc1cccc(C)c1NC(=O)CC12CCCN1CCC2
inactive: outcome [1] | max response [20] 5.91% | outcome [2] | Potency [4] | Potency [7] | outcome [8] | outcome [11] | outcome [12] | Potency [14] | outcome [15] | Potency [16] | outcome [17] | outcome [18] | outcome [19]

COc1cc2c(cc1OC)-c1cc3ccc(OC)c(OC)c3c[n+]1CC2
inactive: outcome [1] | outcome [2] | outcome [3] | Potency [4] | outcome [5] | Potency [7] | outcome [8] | Potency [9] | Potency [10] | outcome [11] | outcome [12] | Potency [14] | outcome [15] | Potency [16] | outcome [17]
active: Potency [20] 44.1 µM

CN(C)[C@@H]1C(=O)C(C(=O)NCN2CCCC2)=C(O)[C@@]2(O)C(=O)C3=C(O)c4c(O)cccc4[C@@](C)(O)C3C[C@@H]12 (stereo partly drawn)
inactive: outcome [1] | max response [20] 7.86% | outcome [2] | outcome [3] | Potency [4] | outcome [5] | Potency [7] | outcome [8] | Potency [9] | Potency [10] | outcome [11] | Potency [14] | outcome [15] | Potency [16] | outcome [17] | outcome [19]

CO/N=C(\C(=O)N[C@@H]1C(=O)N2C(C(=O)O)=C(CSc3nc(=O)c(O)nn3C)CS[C@H]12)c1csc(N)n1
inactive: outcome [1] | max response [20] 11.9% | outcome [2] | outcome [3] | Potency [4] | outcome [5] | Potency [7] | outcome [8] | Potency [9] | Potency [10] | outcome [11] | outcome [12] | Potency [13] | Potency [14] | outcome [15] | Potency [16] | outcome [18] | outcome [19]

FB(F)F
inactive: outcome [1] | max response [20] -1.41% | outcome [2] | outcome [3] | Potency [4] | outcome [5] | Potency [7] | outcome [8] | Potency [9] | Potency [10] | outcome [11] | outcome [12] | Potency [13] | Potency [14] | outcome [15] | Potency [16] | outcome [19]

C=CCOCC(O)CO (stereo not drawn)
inactive: outcome [1] | max response [20] 16.5% | Potency [4] | Potency [7] | outcome [11] | outcome [12] | Potency [13] | Potency [14] | Potency [16] | outcome [18] | outcome [19]

C[N+](C)(CCOc1ccccc1)Cc1cccs1
inactive: outcome [1] | max response [20] 6.59% | outcome [2] | Potency [7] | outcome [8] | outcome [11] | outcome [12] | Potency [13] | Potency [14] | outcome [15] | Potency [16] | outcome [19]

Cc1ccc(C(=O)Nc2ccc(S(=O)(=O)O)c3cc(S(=O)(=O)O)cc(S(=O)(=O)O)c23)cc1NC(=O)c1cccc(NC(=O)Nc2cccc(C(=O)Nc3cc(C(=O)Nc4ccc(S(=O)(=O)O)c5cc(S(=O)(=O)O)cc(S(=O)(=O)O)c45)ccc3C)c2)c1
inactive: outcome [1] | outcome [2] | outcome [3] | Potency [4] | outcome [5] | Potency [6] | Potency [7] | outcome [8] | Potency [10] | outcome [11] | outcome [12] | Potency [13] | Potency [14] | outcome [15] | Potency [16] | outcome [19]
active: Potency [9] 23.9 µM

CC[N+](CC)(CC)CCOc1cccc(OCC[N+](CC)(CC)CC)c1OCC[N+](CC)(CC)CC
inactive: outcome [1] | max response [20] 2.7% | outcome [2] | outcome [3] | outcome [5] | Potency [6] | Potency [7] | outcome [8] | Potency [10] | outcome [11] | outcome [12] | Potency [13] | Potency [14] | outcome [15] | Potency [16] | outcome [18] | outcome [19]

CCOCC(C)O (stereo not drawn)
inactive: outcome [1] | max response [20] -1.56% | outcome [2] | outcome [3] | Potency [4] | outcome [5] | outcome [8] | Potency [9] | Potency [10] | outcome [11] | outcome [12] | Potency [13] | Potency [14] | outcome [15] | Potency [16] | outcome [17] | outcome [18] | outcome [19]

CCC(C(=O)NC(=O)NC(C)=O)c1ccccc1 (stereo not drawn)
inactive: outcome [1] | max response [20] -7.54% | outcome [2] | outcome [3] | Potency [4] | outcome [5] | Potency [7] | outcome [8] | Potency [9] | Potency [10] | outcome [11] | Potency [13] | Potency [14] | outcome [15] | Potency [16] | outcome [17] | outcome [18] | outcome [19]

CCN1CCOCC1
inactive: outcome [1] | outcome [2] | outcome [3] | Potency [4] | outcome [5] | Potency [6] | Potency [7] | outcome [8] | Potency [9] | Potency [10] | outcome [11] | outcome [12] | Potency [13] | Potency [14] | outcome [15] | Potency [16] | outcome [17] | outcome [18] | outcome [19]

O=C(CO)[C@@H](O)[C@H](O)[C@@H](O)CO
inactive: outcome [1] | max response [20] 5.66% | outcome [2] | Potency [4] | Potency [7] | outcome [8] | outcome [11] | outcome [12] | Potency [13] | Potency [14] | Potency [16] | outcome [18] | outcome [19]

C=C(C)C(=O)OCCOCCOCCOCCOC(=O)C(=C)C
inactive: outcome [1] | outcome [2] | outcome [3] | Potency [4] | outcome [5] | Potency [6] | Potency [7] | outcome [8] | Potency [9] | Potency [10] | outcome [11] | outcome [12] | Potency [13] | Potency [14] | outcome [15] | Potency [16] | outcome [17] | outcome [18] | outcome [19]
